# Measured values from PubChem BioAssay.
# Calls of active or inactive are those of the source.
# Columns and labels:
# [1] = tested on: Human papillomavirus type 1a protein E7 (residues 44-93); test: HPV1a E7 fragment binders on microarrays, primary screen, biochemical, small-molecule microarray, residues 44-93, 635 nm fluorescence (AID 1108); conditions: small-molecule microarray binding, fluorescence 635 nm; higher = more signal;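 also: E7 fragment applied at 1 µg/mL in TBST for 1 h at 4 C; score combines spot fluorescence with its signal to noise ratio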
# [2] = modulators of HCV replicon luciferase signal, primary screen, HCV replication inhibitor project, Huh7 cells, luciferase reporter (AID 1109); conditions: 48 h, higher = more signal;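 also: huh7 hepatoma cells harbouring a luciferase neomycin HCV replicon reporter; luciferase luminescence as measure of HCV replicon replication; test concentration not given here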
# [3] = target: Left-right determination factor 2 (Homo sapiens) (UniProt O00292); test: LEFTY2 binders on small-molecule microarrays, primary screen, biochemical, small-molecule microarray, 635 nm fluorescence scan (AID 1110); conditions: LEFTY2 binding, higher = more signal
# Left-right determination factor 2 (Homo sapiens), sequence (O00292 whole entry, looked up): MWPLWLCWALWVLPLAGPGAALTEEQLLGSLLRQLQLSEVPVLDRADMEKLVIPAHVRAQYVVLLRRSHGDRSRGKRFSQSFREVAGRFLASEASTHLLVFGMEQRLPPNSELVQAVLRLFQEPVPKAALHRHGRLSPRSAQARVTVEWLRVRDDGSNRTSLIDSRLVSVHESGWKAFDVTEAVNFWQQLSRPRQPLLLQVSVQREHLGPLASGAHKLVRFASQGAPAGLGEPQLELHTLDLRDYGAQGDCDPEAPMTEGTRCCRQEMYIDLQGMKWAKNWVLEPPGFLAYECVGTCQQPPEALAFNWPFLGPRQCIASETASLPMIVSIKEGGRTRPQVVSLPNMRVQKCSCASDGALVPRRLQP
# [4] = target: Calmodulin-1 (Homo sapiens) (UniProt P0DP23); test: CALM1 binders on microarrays, EGTA buffer, profiling panel, biochemical, small-molecule microarray, Cy5-labelled CALM1 (AID 1111); conditions: Cy5-CALM1 binding fluorescence, higher = more signal;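 also: labelled calmodulin applied in Tris saline Tween buffer holding calcium plus EGTA and DTT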
# [5] = target: Calmodulin-1 (Homo sapiens) (UniProt P0DP23); test: calcium-bound CALM1 binders on microarrays, profiling panel, artefact control for SMM control-protein annotation, biochemical, small-molecule microarray, Cy5-labelled CALM1, plus calcium (AID 1112); conditions: Cy5-CALM1 binding fluorescence, higher = more signal;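 also: score merges spot fluorescence with signal to noise from triplicate slides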
# [6] = small-molecule microarray binders of probe aWnt5a, primary screen, biochemical, biotinylated probe, 635/667 nm fluorescence (AID 1113); conditions: higher = more signal;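 also: score merges 667 nm fluorescence intensity with signal-to-noise per printed feature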
# [7] = small-molecule microarray binders of probe aShh, primary screen, biochemical, biotinylated probe, 635/667 nm fluorescence (AID 1114); conditions: higher = more signal;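 also: probe is biotin-labelled aShh protein from a stem cell growth factor screen; measures binding of labelled protein to compounds printed on the slide; score merges feature fluorescence at 667 nm with signal-to-noise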
# [8] = small-molecule microarray binders of probe aNog, primary screen, biochemical, biotinylated probe, 635/667 nm fluorescence (AID 1115); conditions: higher = more signal;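 also: probe is biotinylated aNog protein used at 0.15 µg/mL for 1 h at 4 C; z-score combines 667 nm fluorescence of each spot with its signal to noise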
# [9] = target: Torsin-1A-interacting protein 1 (Homo sapiens) (UniProt Q5JTV8); test: LAP1 binders from COS7 cell lysate, primary screen, small-molecule microarray, 635/667 nm fluorescence (AID 1116); conditions: COS7-hLAP1 lysate binding, 635 nm fluorescence, higher = more signal
# Torsin-1A-interacting protein 1 (Homo sapiens), sequence (Q5JTV8 whole entry, looked up): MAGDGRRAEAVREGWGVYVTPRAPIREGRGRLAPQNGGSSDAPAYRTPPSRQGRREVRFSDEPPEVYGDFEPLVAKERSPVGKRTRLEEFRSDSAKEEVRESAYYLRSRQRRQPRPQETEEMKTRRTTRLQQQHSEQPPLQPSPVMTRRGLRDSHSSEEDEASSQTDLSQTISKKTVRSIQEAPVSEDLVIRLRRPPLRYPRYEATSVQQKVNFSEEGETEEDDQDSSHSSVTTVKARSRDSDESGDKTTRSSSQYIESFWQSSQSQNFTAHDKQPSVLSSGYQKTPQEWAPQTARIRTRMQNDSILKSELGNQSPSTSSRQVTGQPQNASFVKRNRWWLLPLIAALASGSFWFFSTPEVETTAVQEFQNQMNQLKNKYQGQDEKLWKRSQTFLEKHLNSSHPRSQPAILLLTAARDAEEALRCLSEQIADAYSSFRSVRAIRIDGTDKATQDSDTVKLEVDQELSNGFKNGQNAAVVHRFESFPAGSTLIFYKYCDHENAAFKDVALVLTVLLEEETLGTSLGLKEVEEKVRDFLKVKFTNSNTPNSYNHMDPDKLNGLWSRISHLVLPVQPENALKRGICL
# [10] = target: Alpha-bungarotoxin (Bungarus multicinctus) (UniProt P60615); test: alpha-bungarotoxin binders on microarray, profiling panel, artefact control for SMM control protein annotation, biochemical, small-molecule microarray, Alexa647 label, 635/667 nm fluorescence (AID 1117); conditions: alpha-BTX-A647 binding fluorescence, higher = more signal
# Alpha-bungarotoxin (Bungarus multicinctus), sequence (P60615 whole entry, looked up): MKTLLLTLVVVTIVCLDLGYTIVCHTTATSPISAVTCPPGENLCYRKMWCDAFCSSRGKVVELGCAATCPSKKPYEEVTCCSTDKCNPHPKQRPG
# [11] = target: Albumin (Bos taurus) (UniProt P02769); test: bovine serum albumin binders on microarray, profiling panel, artefact control for SMM control protein annotation, biochemical, small-molecule microarray, Alexa647 label, 635/667 nm fluorescence (AID 1118); conditions: BSA-A647 binding, fluorescence 635 nm, higher = more signal;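 also: score merges 667 nm emission intensity and signal-to-noise per printed compound spot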
# Albumin (Bos taurus), sequence (P02769 whole entry, looked up): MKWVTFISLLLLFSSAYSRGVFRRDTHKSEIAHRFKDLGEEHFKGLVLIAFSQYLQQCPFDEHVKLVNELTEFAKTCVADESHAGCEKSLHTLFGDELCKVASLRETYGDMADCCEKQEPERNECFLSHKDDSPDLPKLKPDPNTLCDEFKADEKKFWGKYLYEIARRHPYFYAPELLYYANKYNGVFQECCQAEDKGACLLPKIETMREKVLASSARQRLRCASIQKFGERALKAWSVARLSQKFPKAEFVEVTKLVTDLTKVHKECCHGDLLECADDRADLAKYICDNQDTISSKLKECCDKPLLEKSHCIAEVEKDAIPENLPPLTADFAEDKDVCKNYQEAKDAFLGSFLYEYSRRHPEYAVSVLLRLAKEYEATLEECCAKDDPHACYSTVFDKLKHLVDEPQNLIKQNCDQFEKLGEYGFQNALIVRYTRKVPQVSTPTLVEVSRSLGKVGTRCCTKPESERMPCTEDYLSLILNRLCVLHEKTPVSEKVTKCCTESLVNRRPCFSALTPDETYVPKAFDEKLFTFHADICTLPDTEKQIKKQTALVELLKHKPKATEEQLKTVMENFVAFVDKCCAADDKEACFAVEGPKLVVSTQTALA
# [12] = small-molecule microarray binders of probe aXIP, primary screen, biochemical, NeuroSMM set, 635/667 nm fluorescence (AID 1119); conditions: higher = more signal, called active from +8 up or from −8 down;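 also: probe is the protein aXip251-270 applied at 1 µg/mL to compound-printed slides; binding of probe to printed compounds measured as 667 nm fluorescence plus signal to noise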
# [13] = small-molecule binders of probe aNOTCH3, primary screen, biochemical, small-molecule microarray, 635/667 nm fluorescence (AID 1120); conditions: higher = more signal;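 also: probe is a biotin-tagged antibody raised against NOTCH3 rather than NOTCH3 protein; score merges spot fluorescence near 667 nm with spot signal to noise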
# [14] = small-molecule binders of probe aNOTCH2, primary screen, biochemical, small-molecule microarray, 635/667 nm fluorescence (AID 1121); conditions: higher = more signal;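 also: score merges feature fluorescence read at 667 nm with its signal to noise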
# [15] = target: Carbonic anhydrase 2 (Homo sapiens) (UniProt P00918); test: CAII small-molecule binders, profiling panel, biochemical, small-molecule microarray, Alexa647-labelled CAII (AID 1122); conditions: CAII-A647 binding fluorescence, higher = more signal
# [16] = COS7 lysate on small-molecule microarray, probe aHis, 635 nm (AID 1123); conditions: COS7 cell lysate, fluorescence, higher = more signal;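 also: z-score combines 667nm fluorescence intensity with signal-to-noise per printed compound spot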
# [17] = compound binding in COS7 lysate, probe aLAP1, primary screen, cell lysate, small-molecule microarray (AID 1124); conditions: probe aLAP1, fluorescence, higher = more signal;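 also: lysate comes from COS7 cells expressing LAP1 and is applied at 0.3 µg/mL; score merges spot fluorescence near 667 nm with signal-to-noise over triplicate slides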
# [18] = tested on: Sam68 (KHDRBS1); test: Sam68 small-molecule binders, primary screen, biochemical, small-molecule microarray, 635 nm fluorescence (AID 1125); conditions: small-molecule microarray binding, higher = more signal;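 also: score merges 667 nm channel intensity with signal to noise over triplicate slides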
# [19] = tested on: Chordin-like protein 2 (CHRDL2); test: CHRDL2 small-molecule binders, primary screen, biochemical, small-molecule microarray, 635 nm fluorescence (AID 1126); conditions: small-molecule microarray binding, fluorescence 635 nm; higher = more signal;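 also: printed compound slides probed with Chrdl2 protein at 4 µg/mL for 1 h at 4 C; score merges 667 nm emission intensity with signal to noise over three replicate slides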
# [20] = target: Concanavalin-A (Canavalia ensiformis) (UniProt P02866); test: ConA small-molecule binders, primary screen, artefact control for SMM control protein annotation, biochemical, small-molecule microarray, Alexa647 label, 635 nm (AID 1127); conditions: ConA-A647 binding fluorescence, higher = more signal;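 also: z combines 667 nm emission intensity with signal-to-noise across three replicate slides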
# Concanavalin-A (Canavalia ensiformis), sequence (P02866 whole entry, looked up): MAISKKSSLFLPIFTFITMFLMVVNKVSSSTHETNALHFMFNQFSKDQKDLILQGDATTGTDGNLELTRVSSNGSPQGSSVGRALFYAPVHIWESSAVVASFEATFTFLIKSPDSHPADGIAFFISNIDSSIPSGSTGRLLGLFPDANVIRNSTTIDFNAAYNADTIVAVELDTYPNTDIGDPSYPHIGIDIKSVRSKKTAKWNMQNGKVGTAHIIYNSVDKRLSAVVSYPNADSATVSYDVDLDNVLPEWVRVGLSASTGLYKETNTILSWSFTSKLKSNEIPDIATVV
Compound,composite z-score [1],z-score [2],composite z-score [3],composite z-score [4],composite z-score [5],composite z-score [6],composite z-score [7],composite z-score [8],composite z-score [9],composite z-score [10],composite z-score [11],composite Z-score [12],composite z-score [13],composite z-score [14],composite z-score [15],composite z-score [16],composite z-score [17],composite z-score [18],composite z-score [19],composite z-score [20]
CC(C)C(O)C1C=CC2C(=O)NC(=O)C2N1Nc1ccccn1 (stereo not given),0.927,-0.43,0.108,0.0802,-0.187,0.009,-0.0793,0.116,0.325,0.631,0.701,0.316 (inactive),-0.0044,-0.0464,0.722,1.59,0.331,0.472,-0.369,0.561
CO[C@H]1O[C@H](CO)[C@@H](OC(=O)Nc2ccccc2)[C@H](OC(=O)Nc2ccccc2)[C@H]1OC(=O)Nc1ccccc1,1.5,-2.73,-0.0522,1.34,-0.12,0.0519,-0.0709,-0.273,1.75,1.05,0.729,-0.375 (inactive),-0.0918,-0.0567,0.521,2.45,0.373,1.3,-0.0958,1.15
CN(C)CCCNC(=O)[C@@]1(Cc2ccccc2I)c2ccccc2C(=O)N(C2CCCCC2)[C@H]1c1ccc(CO)cc1,0.664,-3.49,0.0837,1.71,1.2,-0.0057,1.26,0.0646,1.02,2.57,0.33,0.56 (inactive),0.417,0.227,0.443,1.57,0.653,1.31,-0.0713,1.16
CC(C)NC(=O)[C@@H]1c2ccccc2C(=O)N(Cc2ccccc2C(F)(F)F)[C@H]1c1ccc(CO)cc1,0.464,-0.692,-1.27,-0.588,-0.721,0.4,0.0649,-1.04,0.0048,-0.198,-0.273,-0.483 (inactive),-0.0144,-0.0901,0.726,0.725,0.647,-0.0631,-0.585,-0.329
O=C1C=C(c2ccccc2)C(=O)C2=C1CC([C@H]1Oc3ccccc3S(=O)(=O)N3CCC[C@@H]13)=CC2,0.529,-3.98,0.0208,0.042,-0.207,-0.124,-0.304,-0.172,0.0279,0.0221,0.0895,0.506 (inactive),-0.0918,-0.0485,-0.248,-0.227,-0.247,0.13,0.121,0.0457
COCCn1c(C(=O)N(C)C)cc2c1C[C@H]1CN(C(=O)c3ccccc3)[C@@](Cc3ccc(OC)cc3)(C(=O)OC)[C@@H]21,1.38,-1.27,0.0756,0.572,0.25,0.0431,0.204,0.919,0.357,0.0924,0.507,-0.0775 (inactive),0.32,0.0323,0.659,2.94,0.294,0.914,-0.545,0.732
